Assay in all cases: DAPPL (digital affinity profiling via proximity ligation, sequencing); 10 mM Tris-HCl pH 7.5, 50 mM NaCl, 1 mM DTT, 4% glycerol, room temperature, 30 min; GST-TFs on glutathione beads, 16-mer random dsDNA library, 0.1% formaldehyde crosslink after washing; high values mean tight binding
For one experiment, the target named is T1, FEV (Homo sapiens, UniProt Q99581 1-238).
T1 sequence: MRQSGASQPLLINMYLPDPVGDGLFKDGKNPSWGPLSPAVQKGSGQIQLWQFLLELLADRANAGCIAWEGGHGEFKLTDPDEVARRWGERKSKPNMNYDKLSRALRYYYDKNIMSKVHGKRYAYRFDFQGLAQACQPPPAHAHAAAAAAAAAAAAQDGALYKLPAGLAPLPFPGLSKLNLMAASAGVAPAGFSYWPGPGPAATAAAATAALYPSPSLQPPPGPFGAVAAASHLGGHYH
The following applies: protein: recombinant; tags: N-terminal GST; dsDNA, one strand shown. The method in brief: (§1)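 Yeast served to express human transcription factors as GST fusions, which were then captured on glutathione beads and labelled with DNA barcodes. Pooled with a tag-only sample, they were incubated with 200 nmole of a 16-mer random double-stranded DNA library for 30 min at room temperature in Tris/NaCl/DTT/glycerol buffer, washed, crosslinked with 0.1% formaldehyde, ligated by proximity, amplified by PCR and sequenced. Dividing each hexamer's read frequency for a factor by its frequency for the tag-only sample gives the binding signal.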

Another experiment addresses ETV5 (Homo sapiens, UniProt P41161 1-510). The following applies: protein: recombinant; tags: N-terminal GST; dsDNA, one strand shown. In a few lines: as §1
The next experiment addresses HSF1 (Homo sapiens, UniProt Q00613 1-529). The following applies: protein: recombinant; tags: N-terminal GST; chain copies: 3; dsDNA, one strand shown. In a few lines:
as §1

The target in a further experiment is T2, SPIC (Homo sapiens, UniProt Q8N5J4 1-248).
T2 sequence: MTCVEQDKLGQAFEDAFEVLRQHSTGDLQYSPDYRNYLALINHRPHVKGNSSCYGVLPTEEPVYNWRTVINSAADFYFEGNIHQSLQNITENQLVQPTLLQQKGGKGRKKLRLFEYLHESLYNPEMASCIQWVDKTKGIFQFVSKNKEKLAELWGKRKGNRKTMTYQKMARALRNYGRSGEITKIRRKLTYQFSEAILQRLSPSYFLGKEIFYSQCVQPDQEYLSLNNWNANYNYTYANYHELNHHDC
The following applies: protein: recombinant; tags: N-terminal GST; dsDNA, one strand shown. The method in brief:
as §1

The next experiment has as its target ELF4 (Homo sapiens, UniProt Q99607 1-663). The following applies: protein: recombinant; tags: N-terminal GST; dsDNA, one strand shown. The method in brief:
as §1

Another experiment has as its target T3, ELK4 (Homo sapiens, UniProt P28324-2 1-405).
T3 sequence: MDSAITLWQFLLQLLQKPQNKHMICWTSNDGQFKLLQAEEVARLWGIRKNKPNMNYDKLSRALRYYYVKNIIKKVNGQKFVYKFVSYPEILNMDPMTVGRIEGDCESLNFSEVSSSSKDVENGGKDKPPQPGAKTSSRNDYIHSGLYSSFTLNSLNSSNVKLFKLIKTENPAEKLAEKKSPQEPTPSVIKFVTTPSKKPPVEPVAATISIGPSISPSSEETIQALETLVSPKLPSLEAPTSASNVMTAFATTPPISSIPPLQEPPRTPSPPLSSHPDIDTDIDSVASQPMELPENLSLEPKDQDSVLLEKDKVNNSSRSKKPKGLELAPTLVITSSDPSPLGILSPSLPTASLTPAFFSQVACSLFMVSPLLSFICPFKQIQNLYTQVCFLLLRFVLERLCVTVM
The following applies: protein: recombinant; tags: N-terminal GST; dsDNA, one strand shown. The method in brief: as §1

The next experiment has as its target T4, ETV2 (Homo sapiens, UniProt O00321 1-342).
T4 sequence: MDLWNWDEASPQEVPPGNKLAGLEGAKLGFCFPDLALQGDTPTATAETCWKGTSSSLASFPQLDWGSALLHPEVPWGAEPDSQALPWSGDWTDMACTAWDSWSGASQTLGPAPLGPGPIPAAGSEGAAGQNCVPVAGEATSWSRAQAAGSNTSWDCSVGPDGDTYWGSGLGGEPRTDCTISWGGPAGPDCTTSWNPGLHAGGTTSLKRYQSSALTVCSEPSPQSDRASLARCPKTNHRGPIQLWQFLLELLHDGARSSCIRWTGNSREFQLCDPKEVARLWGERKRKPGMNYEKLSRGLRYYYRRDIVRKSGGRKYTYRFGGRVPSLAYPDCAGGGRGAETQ
The following applies: protein: recombinant; tags: N-terminal GST; dsDNA, one strand shown. In a few lines: as §1

The next experiment concerns the target T5, ELF3 (Homo sapiens, UniProt P78545 1-371).
T5 sequence: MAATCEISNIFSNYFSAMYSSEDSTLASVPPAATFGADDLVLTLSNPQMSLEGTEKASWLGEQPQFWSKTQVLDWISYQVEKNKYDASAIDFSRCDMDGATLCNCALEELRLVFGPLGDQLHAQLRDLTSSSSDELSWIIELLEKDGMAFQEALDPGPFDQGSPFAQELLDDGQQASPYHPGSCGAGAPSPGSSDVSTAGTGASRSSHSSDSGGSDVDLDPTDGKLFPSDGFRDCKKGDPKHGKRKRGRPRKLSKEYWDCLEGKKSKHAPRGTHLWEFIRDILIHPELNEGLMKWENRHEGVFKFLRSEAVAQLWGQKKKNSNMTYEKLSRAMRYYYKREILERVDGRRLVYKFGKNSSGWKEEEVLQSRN
The following applies: protein: recombinant; tags: N-terminal GST; dsDNA, one strand shown. The method in brief: as §1

Another experiment deals with CRX (Homo sapiens, UniProt O43186 1-299). The following applies: protein: recombinant; tags: N-terminal GST; dsDNA, one strand shown. The method in brief: as §1
The target of another experiment is ETV1 (Homo sapiens, UniProt P50549 1-477). The following applies: protein: recombinant; tags: N-terminal GST; dsDNA, one strand shown. In a few lines:
as §1

The next experiment concerns the target T6, ERF (Homo sapiens, UniProt P50548 1-548).
T6 sequence: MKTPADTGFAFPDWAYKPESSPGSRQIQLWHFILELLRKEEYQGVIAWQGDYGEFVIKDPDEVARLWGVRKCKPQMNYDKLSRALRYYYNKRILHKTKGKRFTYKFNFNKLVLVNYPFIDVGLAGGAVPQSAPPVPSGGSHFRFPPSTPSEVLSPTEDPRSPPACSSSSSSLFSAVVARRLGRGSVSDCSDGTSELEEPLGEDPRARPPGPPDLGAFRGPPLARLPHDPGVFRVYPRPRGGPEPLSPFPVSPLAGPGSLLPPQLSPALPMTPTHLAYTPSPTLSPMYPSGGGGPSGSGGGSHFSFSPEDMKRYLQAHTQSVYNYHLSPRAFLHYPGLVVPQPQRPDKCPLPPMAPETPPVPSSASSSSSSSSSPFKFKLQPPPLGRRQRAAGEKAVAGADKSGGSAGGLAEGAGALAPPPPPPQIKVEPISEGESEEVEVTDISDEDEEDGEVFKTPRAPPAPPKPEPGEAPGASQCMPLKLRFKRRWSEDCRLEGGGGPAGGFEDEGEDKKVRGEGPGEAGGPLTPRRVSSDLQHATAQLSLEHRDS
The following applies: protein: recombinant; tags: N-terminal GST; dsDNA, one strand shown. In a few lines:
as §1

Another experiment deals with T7, ETV3L (Homo sapiens, UniProt Q6ZN32 1-361).
T7 sequence: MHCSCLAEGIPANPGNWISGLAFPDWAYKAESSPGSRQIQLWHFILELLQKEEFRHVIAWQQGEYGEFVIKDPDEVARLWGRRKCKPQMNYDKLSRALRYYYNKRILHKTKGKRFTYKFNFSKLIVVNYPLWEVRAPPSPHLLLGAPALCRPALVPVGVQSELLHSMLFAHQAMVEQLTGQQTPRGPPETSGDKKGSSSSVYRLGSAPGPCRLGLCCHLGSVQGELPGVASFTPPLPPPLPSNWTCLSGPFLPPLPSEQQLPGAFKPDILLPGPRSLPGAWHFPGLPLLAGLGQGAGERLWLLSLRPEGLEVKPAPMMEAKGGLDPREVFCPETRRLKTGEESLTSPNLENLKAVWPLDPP
The following applies: protein: recombinant; tags: N-terminal GST; dsDNA, one strand shown. The method in brief: as §1

In another experiment the target is T8, ETS2 (Homo sapiens, UniProt P15036 1-469).
T8 sequence: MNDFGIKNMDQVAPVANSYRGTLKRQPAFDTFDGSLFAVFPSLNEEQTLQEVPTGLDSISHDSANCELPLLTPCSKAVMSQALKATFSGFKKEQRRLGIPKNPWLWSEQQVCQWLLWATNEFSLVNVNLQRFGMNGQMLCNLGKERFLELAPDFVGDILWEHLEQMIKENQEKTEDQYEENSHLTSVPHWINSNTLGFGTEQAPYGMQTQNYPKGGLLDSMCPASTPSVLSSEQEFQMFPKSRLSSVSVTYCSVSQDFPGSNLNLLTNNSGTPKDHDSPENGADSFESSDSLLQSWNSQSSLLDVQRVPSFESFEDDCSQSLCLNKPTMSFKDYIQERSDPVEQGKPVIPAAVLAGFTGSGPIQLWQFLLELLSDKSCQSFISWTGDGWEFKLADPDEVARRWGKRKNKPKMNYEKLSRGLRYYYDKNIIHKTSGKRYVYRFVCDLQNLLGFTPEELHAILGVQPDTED
The following applies: protein: recombinant; tags: N-terminal GST; dsDNA, one strand shown. The method in brief: as §1

In another experiment the target is T9, SPDEF (Homo sapiens, UniProt O95238 1-335).
T9 sequence: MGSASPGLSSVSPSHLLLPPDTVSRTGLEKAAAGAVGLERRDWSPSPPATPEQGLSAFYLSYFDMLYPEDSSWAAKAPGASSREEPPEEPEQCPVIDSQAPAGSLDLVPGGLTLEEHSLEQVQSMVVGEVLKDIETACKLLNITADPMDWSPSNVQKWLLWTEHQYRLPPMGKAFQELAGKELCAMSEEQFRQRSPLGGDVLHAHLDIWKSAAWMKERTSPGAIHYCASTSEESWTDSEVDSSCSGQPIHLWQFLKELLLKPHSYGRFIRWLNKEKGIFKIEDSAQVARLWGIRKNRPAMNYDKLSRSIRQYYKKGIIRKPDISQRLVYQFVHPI
The following applies: protein: recombinant; tags: N-terminal GST; dsDNA, one strand shown. In a few lines: as §1

The next experiment deals with T10, ETV7 (Homo sapiens, UniProt Q9Y603 1-341).
T10 sequence: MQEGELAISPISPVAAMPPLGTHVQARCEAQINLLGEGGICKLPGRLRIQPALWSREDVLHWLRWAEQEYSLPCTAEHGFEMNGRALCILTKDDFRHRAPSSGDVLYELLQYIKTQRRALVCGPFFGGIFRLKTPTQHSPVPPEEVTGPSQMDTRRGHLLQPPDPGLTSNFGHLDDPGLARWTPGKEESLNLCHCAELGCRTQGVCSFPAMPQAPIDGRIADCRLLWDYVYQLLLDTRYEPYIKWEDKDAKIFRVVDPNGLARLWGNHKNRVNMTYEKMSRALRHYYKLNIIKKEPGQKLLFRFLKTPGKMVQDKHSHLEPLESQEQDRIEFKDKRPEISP
The following applies: protein: recombinant; tags: N-terminal GST; dsDNA, one strand shown. In a few lines: as §1

A further experiment addresses T11, ELF5 (Homo sapiens, UniProt Q9UKW6-2 1-255).
T11 sequence: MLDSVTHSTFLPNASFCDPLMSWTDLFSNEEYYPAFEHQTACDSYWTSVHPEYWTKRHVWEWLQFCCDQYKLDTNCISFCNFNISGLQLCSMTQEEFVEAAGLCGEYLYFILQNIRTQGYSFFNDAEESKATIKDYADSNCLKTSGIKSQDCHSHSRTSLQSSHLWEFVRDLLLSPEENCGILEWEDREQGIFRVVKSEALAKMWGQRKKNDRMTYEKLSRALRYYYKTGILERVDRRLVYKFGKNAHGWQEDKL
The following applies: protein: recombinant; tags: N-terminal GST; dsDNA, one strand shown. In a few lines:
as §1

The target in another experiment is T12, ETV3 (Homo sapiens, UniProt P41162-2 1-143).
T12 sequence: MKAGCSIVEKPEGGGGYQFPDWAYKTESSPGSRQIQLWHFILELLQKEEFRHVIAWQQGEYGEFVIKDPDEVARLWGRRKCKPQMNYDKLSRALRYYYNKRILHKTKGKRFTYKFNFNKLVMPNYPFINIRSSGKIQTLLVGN
The following applies: protein: recombinant; tags: N-terminal GST; dsDNA, one strand shown. In a few lines: as §1

Another experiment addresses ETV6 (Homo sapiens, UniProt P41212 1-452). The following applies: protein: recombinant; tags: N-terminal GST; dsDNA, one strand shown. In a few lines:
as §1

Sequence of CRX (O43186 whole entry): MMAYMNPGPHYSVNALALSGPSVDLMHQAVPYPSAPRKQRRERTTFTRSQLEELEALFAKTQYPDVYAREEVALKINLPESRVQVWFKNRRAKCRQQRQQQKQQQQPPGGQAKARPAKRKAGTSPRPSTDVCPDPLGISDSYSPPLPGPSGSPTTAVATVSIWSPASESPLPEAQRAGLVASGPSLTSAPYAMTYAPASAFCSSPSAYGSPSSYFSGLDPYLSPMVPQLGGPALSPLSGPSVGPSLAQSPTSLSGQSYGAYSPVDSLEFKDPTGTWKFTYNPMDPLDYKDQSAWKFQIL
Sequence of ETV1 (P50549 whole entry): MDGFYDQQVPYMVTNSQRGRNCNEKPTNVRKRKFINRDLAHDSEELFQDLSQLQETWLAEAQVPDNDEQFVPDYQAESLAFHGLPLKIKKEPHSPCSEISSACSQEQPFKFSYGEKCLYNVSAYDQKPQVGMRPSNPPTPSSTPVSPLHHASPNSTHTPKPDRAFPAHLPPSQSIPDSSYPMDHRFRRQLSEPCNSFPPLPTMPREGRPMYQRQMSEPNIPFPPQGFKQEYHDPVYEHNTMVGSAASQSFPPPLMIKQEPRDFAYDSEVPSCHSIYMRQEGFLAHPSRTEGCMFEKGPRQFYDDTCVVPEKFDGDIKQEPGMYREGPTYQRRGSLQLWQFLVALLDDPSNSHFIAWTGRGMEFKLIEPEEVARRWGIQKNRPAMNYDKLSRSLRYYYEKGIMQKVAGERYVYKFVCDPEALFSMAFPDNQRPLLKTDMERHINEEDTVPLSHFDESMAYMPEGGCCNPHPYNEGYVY
Sequence of ELF4 (Q99607 whole entry): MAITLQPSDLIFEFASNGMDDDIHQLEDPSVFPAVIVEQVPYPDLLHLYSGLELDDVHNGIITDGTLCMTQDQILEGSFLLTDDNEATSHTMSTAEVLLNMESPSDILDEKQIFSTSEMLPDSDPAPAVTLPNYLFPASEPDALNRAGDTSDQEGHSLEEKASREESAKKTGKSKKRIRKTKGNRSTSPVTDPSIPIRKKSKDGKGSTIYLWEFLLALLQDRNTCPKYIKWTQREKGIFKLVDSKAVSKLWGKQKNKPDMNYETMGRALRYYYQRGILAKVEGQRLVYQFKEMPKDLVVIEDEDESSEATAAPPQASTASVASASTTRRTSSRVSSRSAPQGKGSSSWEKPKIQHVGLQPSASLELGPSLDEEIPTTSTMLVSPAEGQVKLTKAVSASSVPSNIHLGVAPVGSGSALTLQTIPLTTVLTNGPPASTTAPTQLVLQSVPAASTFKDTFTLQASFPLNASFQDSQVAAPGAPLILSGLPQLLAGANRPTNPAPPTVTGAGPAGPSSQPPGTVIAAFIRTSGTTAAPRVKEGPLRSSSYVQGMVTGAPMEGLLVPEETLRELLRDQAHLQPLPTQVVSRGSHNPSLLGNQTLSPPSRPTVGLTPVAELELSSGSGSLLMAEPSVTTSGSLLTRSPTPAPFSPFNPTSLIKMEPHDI
Sequence of ETV6 (P41212 whole entry): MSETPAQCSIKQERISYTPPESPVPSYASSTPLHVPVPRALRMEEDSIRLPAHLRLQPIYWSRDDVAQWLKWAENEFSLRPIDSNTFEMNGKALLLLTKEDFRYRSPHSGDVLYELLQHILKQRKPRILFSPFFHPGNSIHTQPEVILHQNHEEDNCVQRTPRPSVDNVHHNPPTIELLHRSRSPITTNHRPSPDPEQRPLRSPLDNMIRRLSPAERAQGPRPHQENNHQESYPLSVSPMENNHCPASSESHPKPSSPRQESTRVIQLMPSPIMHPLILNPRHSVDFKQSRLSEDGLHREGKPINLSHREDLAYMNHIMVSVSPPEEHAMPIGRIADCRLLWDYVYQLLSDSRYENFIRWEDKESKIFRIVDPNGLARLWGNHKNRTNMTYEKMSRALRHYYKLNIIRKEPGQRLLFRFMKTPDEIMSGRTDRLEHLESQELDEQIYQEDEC
Sequence of HSF1 (Q00613 whole entry): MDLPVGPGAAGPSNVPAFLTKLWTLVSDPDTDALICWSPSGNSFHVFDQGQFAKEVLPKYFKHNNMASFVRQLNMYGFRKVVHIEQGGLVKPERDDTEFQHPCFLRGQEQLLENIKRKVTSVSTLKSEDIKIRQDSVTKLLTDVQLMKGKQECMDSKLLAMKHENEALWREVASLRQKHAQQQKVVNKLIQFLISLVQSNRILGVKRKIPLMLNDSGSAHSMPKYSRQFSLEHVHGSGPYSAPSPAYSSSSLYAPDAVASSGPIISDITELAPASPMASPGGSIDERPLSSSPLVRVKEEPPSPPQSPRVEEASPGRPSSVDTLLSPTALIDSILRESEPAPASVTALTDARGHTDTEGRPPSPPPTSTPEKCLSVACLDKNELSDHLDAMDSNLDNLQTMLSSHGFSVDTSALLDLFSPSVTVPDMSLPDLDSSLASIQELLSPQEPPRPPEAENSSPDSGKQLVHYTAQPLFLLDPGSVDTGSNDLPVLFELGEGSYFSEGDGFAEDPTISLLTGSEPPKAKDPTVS
Sequence of ETV5 (P41161 whole entry): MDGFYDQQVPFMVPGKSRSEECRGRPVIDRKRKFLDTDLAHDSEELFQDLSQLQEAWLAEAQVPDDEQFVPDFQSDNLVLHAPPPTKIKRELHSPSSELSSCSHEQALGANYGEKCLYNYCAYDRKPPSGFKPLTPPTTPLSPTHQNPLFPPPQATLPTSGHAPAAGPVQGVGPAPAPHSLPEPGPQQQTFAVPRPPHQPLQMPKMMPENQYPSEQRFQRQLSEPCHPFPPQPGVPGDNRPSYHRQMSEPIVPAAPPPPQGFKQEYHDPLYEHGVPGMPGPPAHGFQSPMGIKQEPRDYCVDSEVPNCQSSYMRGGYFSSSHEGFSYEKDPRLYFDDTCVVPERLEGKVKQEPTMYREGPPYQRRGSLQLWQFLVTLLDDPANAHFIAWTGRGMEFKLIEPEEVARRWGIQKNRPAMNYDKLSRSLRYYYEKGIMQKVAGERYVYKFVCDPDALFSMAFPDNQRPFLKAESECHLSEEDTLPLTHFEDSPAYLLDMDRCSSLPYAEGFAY

ACCCTA: the binding signal in the experiment with FEV was 1.22 fold enrichment (6-mer frequency, TF over GST control); in the experiment with ETV5, 1.21 fold enrichment (6-mer frequency, TF over GST control); with HSF1 it was 1.18 fold enrichment (6-mer frequency, TF over GST control); with SPIC, 1.19 fold enrichment (6-mer frequency, TF over GST control); in the experiment with ELF4, 1.26 fold enrichment (6-mer frequency, TF over GST control); with ELK4 it was 1.24 fold enrichment (6-mer frequency, TF over GST control). The binding signal is 1.27 fold enrichment (6-mer frequency, TF over GST control) with ETV2; 1.23 fold enrichment (6-mer frequency, TF over GST control) with ELF3; 1.29 fold enrichment (6-mer frequency, TF over GST control) in the experiment with CRX; 1.45 fold enrichment (6-mer frequency, TF over GST control) with ETV1; 1.3 fold enrichment (6-mer frequency, TF over GST control) with ERF; 1.26 fold enrichment (6-mer frequency, TF over GST control) with ETV3L. For the same sequence, the binding signal is 1.24 fold enrichment (6-mer frequency, TF over GST control) with ETS2; 1.19 fold enrichment (6-mer frequency, TF over GST control) with SPDEF; 1.27 fold enrichment (6-mer frequency, TF over GST control) with ETV7; 1.19 fold enrichment (6-mer frequency, TF over GST control) with ELF5; 1.25 fold enrichment (6-mer frequency, TF over GST control) with ETV3; 1.17 fold enrichment (6-mer frequency, TF over GST control) with ETV6.
